Drawing on PubChem BioAssay AID1903 (Southern Research Specialized Biocontainment Screening …, 2009), this text covers inhibition for 98 compounds.

The structures appear in SMILES notation. In all, about 310,000 compounds went through this assay and about 1,200 (0.39%) were called active. Not all results are given here. Entries with a potency or affinity are not part of this list. Unmarked numbers belong to inactive results. The rule behind the calls is not given here.

Sequence of Large T antigen (Simian virus 40) (P03070 whole entry, looked up): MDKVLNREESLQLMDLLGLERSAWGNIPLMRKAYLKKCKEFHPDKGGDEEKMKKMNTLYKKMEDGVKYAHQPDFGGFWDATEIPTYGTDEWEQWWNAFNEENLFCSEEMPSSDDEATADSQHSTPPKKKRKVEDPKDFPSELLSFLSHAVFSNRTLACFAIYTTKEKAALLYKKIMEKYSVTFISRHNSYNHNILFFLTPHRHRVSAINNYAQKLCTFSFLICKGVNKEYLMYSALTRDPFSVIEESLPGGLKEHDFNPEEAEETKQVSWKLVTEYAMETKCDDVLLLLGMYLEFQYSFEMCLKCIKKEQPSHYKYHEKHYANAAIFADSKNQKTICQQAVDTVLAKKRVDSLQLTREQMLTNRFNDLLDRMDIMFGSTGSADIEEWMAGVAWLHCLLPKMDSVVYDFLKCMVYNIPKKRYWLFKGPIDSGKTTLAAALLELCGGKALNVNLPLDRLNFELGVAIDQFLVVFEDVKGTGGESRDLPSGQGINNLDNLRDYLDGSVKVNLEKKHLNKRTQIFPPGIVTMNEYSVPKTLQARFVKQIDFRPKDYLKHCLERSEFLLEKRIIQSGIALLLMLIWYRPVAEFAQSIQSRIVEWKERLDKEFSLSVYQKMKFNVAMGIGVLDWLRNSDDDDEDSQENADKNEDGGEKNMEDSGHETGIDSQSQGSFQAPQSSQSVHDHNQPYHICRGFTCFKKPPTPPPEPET

The assay concerns the target Large T antigen (Simian virus 40) (UniProt P03070). The assay is described as follows: TAg ATPase/helicase activity blockers – biochemical (AID 1903). To be noted: SV40 large T antigen ATPase/helicase inhibition assay; at 20 µM; active compounds read high.
One may read the inhibition as the relative decrease from the control value, in per cent. In the case of `COc1ccc(/C=N/n2c(COc3ccccc3)n[nH]c2=S)cc1OC`, the inhibition was 32.6%.
Next, `O=C(O)COc1ccc(/C=N/n2c(COc3ccccc3)nc3ccccc3c2=O)cc1`: 1.95%.
In the case of `CCCc1nc2ccccc2c(=O)n1/N=C/c1ccc(O)cc1`, the inhibition is 6.26%.
On to `O=c1c2ccccc2nc(COc2ccccc2)n1/N=C/c1ccc(O)cc1O`, for which the inhibition is 5.35%.
Next, `CCCc1nc2ccccc2c(=O)n1/N=C/c1ccccc1O`: -9.27%; `CCOc1cc(/C=N/n2c(COc3ccccc3)n[nH]c2=S)ccc1O`: 19.9%; `O=C1COc2ccc(C(=O)COC(=O)c3cc(S(=O)(=O)NCc4ccccc4)ccc3O)cc2N1`: 13%.
To `Cc1cc(Cl)ccc1NC(=O)CN1C(=O)NC2(CCCc3ccccc32)C1=O` (stereo not drawn) belongs 25.2%; to `CCOC(=O)CN1C(=O)SC(CC(=O)Nc2nccs2)C1=O` (stereo not drawn), 2.87%.
Take `O=C(COC(=O)Cc1ccccc1F)NNC(=O)c1ccc([N+](=O)[O-])cc1`: the inhibition was 22.7%.
To `FC(F)Oc1ccc(-n2cc(-c3ccccc3)[n+]3c2CCCCC3)cc1` belongs 10.7%; to `COc1ccccc1NC(=S)N1CCN(c2cccc(C)c2C)CC1`, -4.85%.
To `COc1ccccc1NS(=O)(=O)c1ccc(O)cc1` belongs 7.04%; to `O=C(O)CN1C(=O)S/C(=C\c2cccnc2)C1=O`, 16.2%; to `O=C(CCc1nnc(-c2ccsc2)o1)NCc1ccccc1OC(F)(F)F`, 3.5%.
Next, `CN(C)S(=O)(=O)c1ccc(NC(=O)c2ccccn2)cc1`: -5.42%; `O=C(NCc1ccco1)C1CC(=O)N(c2ccc(F)cc2)C1` (stereo not drawn): 9.04%; `O=C(NCc1ccco1)C1CC(=O)N(c2ccc(Cl)cc2)C1` (stereo not drawn): -4.21%.
As to `[O-][n+]1ccccc1SCc1ccccc1`, the inhibition is 10.4%.
To `[O-][n+]1ccccc1/C=C/c1ccccc1` belongs 7.12%.
Next, `COc1ccc(NC(=O)C2CCN(S(=O)(=O)c3cccc4nonc34)CC2)c(OC)c1`: 10.9%; `CC1CCN(CCCCOc2ccc([N+](=O)[O-])cc2)CC1`: 20.7%.
For the compound `O=C(CN1CCCN(Cc2ccc(F)cc2)S1(=O)=O)NC1CCCC1`, the inhibition is 1.85%.
In the case of `Cc1ccc(NC(=O)NC2CCCCCCC2)cc1`, the inhibition is 3.82%.
To `O=C(Nc1ccc(Cl)cc1)NC1CCCCC1` belongs 0.423%; to `O=C(c1ccc2c(c1)OCO2)N1CCC2(CC1)Oc1ccc(Cl)cc1C(=O)C21CC(c2cccnc2)=NO1` (stereo not drawn), 6.56%.
Next, `O=C(CCn1c(=O)oc2ccccc21)Nc1cccc(Cl)c1`: 6.5%; `O=C(CCn1c(=O)oc2cc(Cl)ccc21)Nc1ccc(N2CCOCC2)cc1`: 12.7%; `CCCCN(C(=O)c1ccc(S(=O)(=O)N2CCCC2)cc1)C1CCS(=O)(=O)C1` (stereo not drawn): 2.38%.
To `O=C(COc1ccc(Br)cc1)NNC(=S)NCc1ccccc1` belongs 15%; to `COC(=O)/C(C#N)=C1/C=Cc2ccccc2N1`, 9.95%.
As to `O=S1c2ccccc2Nc2ccccc21`, the inhibition is 8.27%.
In the case of `OC[C@H]1OC(O)[C@@H](O)[C@@H](O)[C@@H]1O` (stereo partly drawn), the inhibition is 12.2%.
Regarding `O=C(Cn1nc(C(=O)O)c2ccccc2c1=O)NC12CC3CC(CC(C3)C1)C2`, the inhibition was 3.68%.
As to `O=C(CSc1ccccc1C(=O)O)NC12CC3CC(CC(C3)C1)C2`, the inhibition is 7.17%.
Consider `N#Cc1ccsc1NC(=O)CN1CCN(S(=O)(=O)c2ccc3ccccc3c2)CC1`, for which the inhibition was -5.22%.
Take `O=C(CCc1c[nH]c2ccccc12)NC(Cc1c[nH]c2ccccc12)C(=O)O` (stereo not drawn): the inhibition was 11.4%.
As for `NNC(=O)c1ccccc1CO`, the inhibition was 3.38%.
Consider `CNC(=O)c1ccccc1Sc1ccccc1CO`, for which the inhibition was 10.3%.
To `O=[N+]([O-])c1cccc(/C=N/N2CCN(c3ccccn3)CC2)c1` belongs 15.9%.
For `COc1ccccc1CNC(=O)c1ccccc1C(=O)NC(CC(C)C)C(=O)NCc1ccccc1OC` (stereo not drawn), the inhibition was 14%.
Next, `CCCNC(=O)CCCCn1c(=S)[nH]c2c([nH]c3ccc(OC)cc32)c1=O`: 10.7%.
As for `COc1ccc2[nH]c3c(=O)n(CCCCC(=O)NCCC(C)C)c(=S)[nH]c3c2c1`, the inhibition was 9.9%.
To `COc1ccc2[nH]c3c(=O)n(CCCCCC(=O)NCCC(C)C)c(=S)[nH]c3c2c1` belongs 5.88%; to `CCCCNC(=O)CCCCn1c(=S)[nH]c2c([nH]c3ccc(OC)cc32)c1=O`, 9.54%; to `CCc1nc2oc3ccccc3c(=O)c2c(=O)n1Cc1ccccc1`, 2.01%.
Turning to `Cn1ccnc1SCC(=O)c1cccc(Br)c1`, the inhibition was 23.2%.
Next, `Cc1cc(C)c(NC(=O)COC(=O)CSc2ccc(Br)cc2C)c(C)c1`: -2.91%.
Regarding `O=C(O)c1ccc(O)c(O)c1`, the inhibition was 8.73%.
To `CC(=O)c1ccc(O)c(CO)c1` belongs 8.31%; to `O=C(CSc1nnc(Cn2c(=O)sc3ccccc32)n1-c1ccccc1)N1CCCCCC1`, 2.86%; to `COCCCNCCOCCOc1ccc(C)cc1[N+](=O)[O-]`, 0.35%.
For the compound `Cc1cccc(NC(=S)NNc2cccc(Cl)c2)c1`, the inhibition is 23.5%.
Turning to `CCOc1ccc(C(=O)c2ccc(OCC)c(N)c2)cc1N`, the inhibition was 3.54%.
Turning to `CCOc1ccc(S(=O)(=O)N(CC)CC)cc1N`, the inhibition was -1.97%.
Next, `CC(=O)c1ccc(NC(=O)CN2CCC(C(=O)c3ccc(F)cc3)CC2)cc1`: 25.6%; `COc1ccc(C(=O)C2CCN(CC(=O)Nc3ccc(C)cc3)CC2)cc1`: -0.7%.
`O=C(CN1CCC(C(=O)c2ccc(F)cc2)CC1)Nc1ccc(F)cc1`: the inhibition is 3.44%.
To `CN(C)c1ccc(NC(=O)CN2CCC(NC(=O)C3CCCCC3)CC2)cc1` belongs 28.2%.
Next, `O=C(CN1CCN(C2CCCCC2)CC1)Nc1ccc(Br)cc1`: 3.84%; `Cc1ccc(NC(=O)CN2CCC(C(=O)c3ccc(F)cc3)CC2)cc1`: 11.8%.
To `COc1cccc(-c2ccc(NC(=O)C3CCCN(Cc4cnc(C)n4C)C3)cc2)c1` (stereo not drawn) belongs 12.9%; to `Nc1nc(-c2ccccc2)c(-c2ccc([N+](=O)[O-])cc2)s1`, 2.8%.
Regarding `Nc1nc(-c2ccccc2)c(-c2ccccc2)s1`, the inhibition is 22%.
For the compound `O=C(Nc1cccc(S(=O)(=O)N2CCCC2)c1)c1cccnc1`, the inhibition is 8.88%.
Regarding `CCn1c(C)nc2cc(C(=O)NNC(=S)NC(=O)c3ccccc3)ccc21`, the inhibition is 22.4%.
`COc1ccc(C(=O)Nc2ccc(NC(=O)C3CC3)cn2)cc1`: the inhibition is 10.7%.
In the case of `C=CCN1C(=O)S/C(=C/c2ccc(Sc3nc4ccccc4[nH]3)o2)C1=O`, the inhibition is 6.66%.
As to `CCN1C(=O)S/C(=C/c2ccc(Sc3nc4ccccc4[nH]3)o2)C1=O`, the inhibition was 10.6%.
Turning to `N#C/C(=C\c1ccc(Sc2nc3ccccc3[nH]2)o1)c1ccccc1`, the inhibition is 13%.
`N#C/C(=C/c1ccc(Sc2nc3ccccc3[nH]2)o1)c1cccc(F)c1`: the inhibition was 0.21%.
`CC(C)N1C(=O)S/C(=C/c2ccc(Sc3nc4ccccc4[nH]3)o2)C1=O`: the inhibition was 7.29%.
To `N#C/C(=C/c1ccc(Sc2nc3ccccc3[nH]2)o1)c1cccc(Br)c1` belongs -8.47%; to `O=C(NCc1ccco1)/C(=C/c1ccc(F)cc1)NC(=O)c1ccccc1`, 5.2%.
To `O=C(O)CC1(CC(=O)Nc2ccc3ccccc3n2)CCCCC1` belongs 10.8%.
As to `Cc1cccc(N=C2N=C(N)c3ccccc32)c1`, the inhibition is 0.797%.
To `COc1ccc(-c2nc3ccccn3c2NC2CCCCC2)cc1SC1CCCCC1` belongs 9.08%; to `COc1ccc(-c2cn(Cc3ccc(C)cc3)nn2)cc1`, 5.41%; to `COCCOC(=O)C1=C(C)NC(=O)NC1c1cn(-c2ccccc2)nc1-c1cccs1` (stereo not drawn), 8.59%.
Next, `Cc1cccc(Oc2ccccc2N)c1`: -2.44%; `CC(=O)Nc1ccc(NC(=O)Oc2ccccc2)cc1`: 16.2%; `O=C(Nc1ccc(N2CCN(c3ccc(O)cc3)CC2)cc1)Oc1ccccc1`: 16.3%.
With `O=C(CC1C(=O)NCCN1CC(c1ccccc1)c1ccccc1)NC1CC1` (stereo not drawn), the inhibition is 3.88%.
`OCC1(CCCc2ccccc2)CCN(C2CCC2)CC1`: the inhibition was 4.13%.
Regarding `O=C(COC(=O)C1=COCCO1)NCc1ccc(F)cc1`, the inhibition was 17.7%.
As to `Cc1ccccc1OCCC(=O)Nc1ccc(F)c(Cl)c1`, the inhibition is 7.2%.
To `Cc1cc(=O)[nH]c2cc(O)ccc12` belongs 12.9%; to `CCCCCCCCC1=NCCc2c1[nH]c1ccccc21`, 7.25%.
Regarding `COc1cccc(C=Nc2ccccc2C(=O)Nc2ccccc2)c1O`, the inhibition was 1.08%.
On to `Nc1cc(-c2ccc(Cl)cc2)nn1S(=O)(=O)c1ccccc1`, for which the inhibition was 0.87%.
Next, `COc1ccc(/C=C(/C#N)C(=O)Nc2ccccc2C)cc1C(=O)O`: 9.24%; `N#C/C(=C/c1ccc(N2CCCCC2)o1)C(=O)Nc1ccc(Cl)cc1`: 22.3%.
As for `N#C/C(=C/c1ccc(N2CCOCC2)o1)C(=O)Nc1ccccc1`, the inhibition is 8.94%.
Next, `COc1ccc(/C=C(\C#N)C(=O)Nc2cccc3ncccc23)cc1OC`: 6.66%; `COc1cc(/C=C(\C#N)C(=O)Nc2cccc3ncccc23)ccc1O`: 3.35%.
To `COc1ccc(/C=C(\C#N)C(=O)NCc2ccccc2)cc1O` belongs 8.17%; to `N#C/C(=C\c1ccc(O)c(Br)c1)C(=O)NCc1ccccc1`, 12.1%; to `CCc1ccc(NC(=O)/C(C#N)=C\c2ccc(OC)c(C(=O)O)c2)cc1`, 1.43%.
